In PubChem BioAssay (NCI):
Values joined by “and” are separate entries in the source; they are usually repeats but may differ in a detail not shown here. Equal values may be shown once. This is part of a sample that, as a whole, favours compounds with a hit. Of some 83,000 tested, about 20% had one in any assay.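 Interpretation: 100, growth as untreated; towards 0, rising growth inhibition; 0, no net growth; 0 to -100, cell death. Compounds scoring below 10 were considered active.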 Active and inactive are the calls of the source.

Key:
Assay in all cases: NCI-60 one-dose screen, 48 h (100 = growth as untreated, 0 = no growth, -100 = all killed)
SR leukemia = settings: 10 µM unless noted
OVCAR-8 ovarian = tested on: OVCAR-8 ovarian
OVCAR-5 ovarian = tested on: OVCAR-5 ovarian
OVCAR-4 ovarian = tested on: OVCAR-4 ovarian
IGROV1 ovarian = tested on: IGROV1 ovarian
OVCAR-3 ovarian = tested on: OVCAR-3 ovarian
HS 578T breast = tested on: HS 578T breast
NCI/ADR-RES ovarian = tested on: NCI/ADR-RES ovarian
T-47D breast = tested on: T-47D breast
BT-549 breast = tested on: BT-549 breast
MDA-MB-435 melanoma = tested on: MDA-MB-435 melanoma
MCF7 breast = tested on: MCF7 breast
HCT-116 colon = tested on: HCT-116 colon
HCC-2998 colon = tested on: HCC-2998 colon
KM12 colon = tested on: KM12 colon
SK-OV-3 ovarian = settings: 10 µM unless noted
SW-620 colon = settings: 10 µM unless noted
RPMI-8226 leukemia = settings: 10 µM unless noted

With `O=C(O)c1c(Cl)c(Cl)c(Cl)c(Cl)c1-c1c2cc(I)c(=O)c(I)c-2oc2c(I)c(O)c(I)cc12` the growth (SR leukemia) was 97.9% (inactive), the growth (OVCAR-8 ovarian; 10 µM) was 107% (inactive) and 105% (inactive) and 91.4% (inactive) and the growth (OVCAR-8 ovarian; 100 µM) was -13.2% (active). The growth (OVCAR-5 ovarian; 10 µM) was 107% (inactive) and 98.5% (inactive) and 104% (inactive), the growth (OVCAR-5 ovarian; 100 µM) was -42.9% (active) and the growth (OVCAR-4 ovarian; 10 µM) was 104% (inactive) and 110% (inactive) and 72.9% (inactive). The growth (OVCAR-4 ovarian; 100 µM) was 53.2% (inactive), the growth (IGROV1 ovarian; 10 µM) was 105% (inactive) and 80.5% (inactive) and -7.13% (active) and the growth (IGROV1 ovarian; 100 µM) was 5.19% (active). For the same molecule, the growth (OVCAR-3 ovarian; 10 µM) was 97.1% (inactive) and 72% (inactive) and 111% (inactive), the growth (OVCAR-3 ovarian; 100 µM) was -26.1% (active) and the growth (HS 578T breast; 10 µM) was 107% (inactive) and 93.5% (inactive). The growth (HS 578T breast; 100 µM) was 27.5% (inactive), the growth (NCI/ADR-RES ovarian; 10 µM) was 103% (inactive) and 98% (inactive) and 109% (inactive) and the growth (NCI/ADR-RES ovarian; 100 µM) was 10.7% (inactive). For the same molecule, the growth (T-47D breast; 10 µM) was 110% (inactive) and 85.9% (inactive) and 95.8% (inactive), the growth (T-47D breast; 100 µM) was -47.8% (active) and the growth (BT-549 breast; 10 µM) was 108% (inactive) and 117% (inactive) and 43.5% (inactive). For the same molecule, the growth (BT-549 breast; 100 µM) was -47.5% (active), the growth (MDA-MB-435 melanoma; 10 µM) was 104% (inactive) and 113% (inactive) and 110% (inactive) and the growth (MDA-MB-435 melanoma; 100 µM) was 69% (inactive). The growth (MCF7 breast; 10 µM) was 101% (inactive) and 98.9% (inactive) and 81.2% (inactive), the growth (MCF7 breast; 100 µM) was -38.3% (active) and the growth (HCT-116 colon; 10 µM) was 106% (inactive) and 103% (inactive) and 114% (inactive). The growth (HCT-116 colon; 100 µM) was 0.594% (active), the growth (HCC-2998 colon; 10 µM) was 110% (inactive) and 106% (inactive) and 113% (inactive) and the growth (HCC-2998 colon; 100 µM) was -7.72% (active). The growth (KM12 colon; 10 µM) was 102% (inactive) and 99.9% (inactive) and 104% (inactive) and the growth (KM12 colon; 100 µM) was 67.9% (inactive).

In the case of `NC(N)=N/N=C/c1ccc([N+](=O)[O-])o1`, the growth (SR leukemia) is reported as 98.3% (inactive), the growth (OVCAR-8 ovarian; 10 µM unless noted) is reported as 79.7% (inactive) and the growth (OVCAR-5 ovarian; 10 µM unless noted) is reported as 123% (inactive). For the same molecule, the growth (OVCAR-4 ovarian; 10 µM unless noted) was 82.8% (inactive), the growth (SK-OV-3 ovarian) was 116% (inactive) and the growth (IGROV1 ovarian; 10 µM unless noted) was 98% (inactive). The growth (HS 578T breast; 10 µM unless noted) was 105% (inactive), the growth (NCI/ADR-RES ovarian; 10 µM unless noted) was 99.5% (inactive) and the growth (T-47D breast; 10 µM unless noted) was 96.7% (inactive). For the same molecule, the growth (BT-549 breast; 10 µM unless noted) was 94.5% (inactive), the growth (MDA-MB-435 melanoma; 10 µM unless noted) was 115% (inactive) and the growth (SW-620 colon) was 105% (inactive). For the same molecule, the growth (MCF7 breast; 10 µM) was 72.4% (inactive), the growth (HCT-116 colon; 10 µM unless noted) was 89% (inactive) and the growth (HCC-2998 colon; 10 µM unless noted) was 88% (inactive). The growth (KM12 colon; 10 µM unless noted) was 82.3% (inactive).

`CNc1ccc2c(c1)c1ccccc1n2C` was tested, and the growth (SR leukemia) was 93.9% (inactive), the growth (OVCAR-8 ovarian; 10 µM unless noted) was 100% (inactive) and the growth (OVCAR-5 ovarian; 10 µM unless noted) was 112% (inactive). For the same molecule, the growth (OVCAR-4 ovarian; 10 µM unless noted) was 108% (inactive), the growth (SK-OV-3 ovarian) was 106% (inactive) and the growth (IGROV1 ovarian; 10 µM unless noted) was 109% (inactive). The growth (HS 578T breast; 10 µM unless noted) was 118% (inactive), the growth (NCI/ADR-RES ovarian; 10 µM unless noted) was 102% (inactive) and the growth (T-47D breast; 10 µM unless noted) was 91.3% (inactive). The growth (BT-549 breast; 10 µM unless noted) was 106% (inactive), the growth (MDA-MB-435 melanoma; 10 µM unless noted) was 115% (inactive) and the growth (SW-620 colon) was 111% (inactive). The growth (MCF7 breast; 10 µM) was 97.5% (inactive), the growth (HCT-116 colon; 10 µM unless noted) was 107% (inactive) and the growth (HCC-2998 colon; 10 µM unless noted) was 99.4% (inactive). The growth (KM12 colon; 10 µM unless noted) was 104% (inactive).

In the case of `CCCCCC(CCCCC)C(=O)O`, the growth (SR leukemia) is reported as 99.7% (inactive), the growth (RPMI-8226 leukemia) is reported as 97.3% (inactive) and the growth (OVCAR-5 ovarian; 10 µM unless noted) is reported as 110% (inactive). For the same molecule, the growth (OVCAR-4 ovarian; 10 µM unless noted) was 106% (inactive), the growth (SK-OV-3 ovarian) was 98.4% (inactive) and the growth (IGROV1 ovarian; 10 µM unless noted) was 96.3% (inactive). The growth (OVCAR-3 ovarian; 10 µM unless noted) was 118% (inactive), the growth (HS 578T breast; 10 µM unless noted) was 104% (inactive) and the growth (NCI/ADR-RES ovarian; 10 µM unless noted) was 117% (inactive). The growth (T-47D breast; 10 µM unless noted) was 100% (inactive), the growth (MDA-MB-435 melanoma; 10 µM unless noted) was 123% (inactive) and the growth (SW-620 colon) was 110% (inactive). For the same molecule, the growth (MCF7 breast; 10 µM) was 100% (inactive), the growth (HCT-116 colon; 10 µM unless noted) was 109% (inactive) and the growth (HCC-2998 colon; 10 µM unless noted) was 119% (inactive). The growth (KM12 colon; 10 µM unless noted) was 109% (inactive).

For `Cc1ccc2nc(C[n+]3ccc4ccccc4c3)ccc2c1`, the growth (SR leukemia) was 62.8% (inactive), the growth (RPMI-8226 leukemia) was 30.5% (inactive) and the growth (OVCAR-5 ovarian; 10 µM unless noted) was 79.7% (inactive). For the same molecule, the growth (OVCAR-4 ovarian; 10 µM unless noted) was 43.8% (inactive), the growth (IGROV1 ovarian; 10 µM unless noted) was 59.7% (inactive) and the growth (OVCAR-3 ovarian; 10 µM unless noted) was 52.8% (inactive). For the same molecule, the growth (HS 578T breast; 10 µM unless noted) was 90.8% (inactive), the growth (NCI/ADR-RES ovarian; 10 µM unless noted) was 104% (inactive) and the growth (T-47D breast; 10 µM unless noted) was 32.2% (inactive). The growth (BT-549 breast; 10 µM unless noted) was 21.7% (inactive), the growth (MDA-MB-435 melanoma; 10 µM unless noted) was 54.7% (inactive) and the growth (SW-620 colon) was 80.2% (inactive). For the same molecule, the growth (MCF7 breast; 10 µM) was 35.6% (inactive), the growth (HCT-116 colon; 10 µM unless noted) was 53.5% (inactive) and the growth (HCC-2998 colon; 10 µM unless noted) was 71.2% (inactive). For the same molecule, the growth (KM12 colon; 10 µM unless noted) was 56.4% (inactive).

In the case of `COc1cc(NS(C)(=O)=O)ccc1Nc1c2ccccc2nc2ccccc12`, the growth (SR leukemia) is reported as 19.4% [2.5 µM] (inactive), the growth (OVCAR-5 ovarian; 10 µM unless noted) is reported as 46.8% [2.5 µM] (inactive) and the growth (OVCAR-4 ovarian; 10 µM unless noted) is reported as 87.8% [2.5 µM] (inactive). The growth (SK-OV-3 ovarian) was 32.5% [2.5 µM] (inactive), the growth (IGROV1 ovarian; 10 µM unless noted) was 48.6% [2.5 µM] (inactive) and the growth (OVCAR-3 ovarian; 10 µM unless noted) was 58.7% [2.5 µM] (inactive). For the same molecule, the growth (HS 578T breast; 10 µM unless noted) was -6.75% [2.5 µM] (active), the growth (NCI/ADR-RES ovarian; 10 µM unless noted) was 70.2% [2.5 µM] (inactive) and the growth (T-47D breast; 10 µM unless noted) was 23.1% [2.5 µM] (inactive). For the same molecule, the growth (BT-549 breast; 10 µM unless noted) was 20.2% [2.5 µM] (inactive), the growth (MDA-MB-435 melanoma; 10 µM unless noted) was 64.1% [2.5 µM] (inactive) and the growth (SW-620 colon) was 41.5% [2.5 µM] (inactive). For the same molecule, the growth (MCF7 breast; 2.5 µM) was 32.5% (inactive), the growth (MCF7 breast; 10 µM) was 22.5% (inactive) [middle of 4 runs] and the growth (MCF7 breast; 250 µM) was -69.8% (active) and -100% (active). The growth (HCT-116 colon; 10 µM unless noted) was 31% [2.5 µM] (inactive), the growth (HCC-2998 colon; 10 µM unless noted) was -44.3% [2.5 µM] (active) and the growth (KM12 colon; 10 µM unless noted) was 48.6% [2.5 µM] (inactive).
